The list is not random: actives were taken first. Their share in the collection is about 6.9%.
PLK1 PBD block – PLK1 (human) polo-box domain binding inhibition; P53350; Plk1 PBD binding of FITC phosphopeptide, fluorescence polarization; Potency, µM, for inactives: max response, negative = inhibition, hits mostly inhibitors; 360,000 compounds, 2.8% hits; further: series mostly up to about 57 µM; on the % scale 0 is the no-effect control and ±100 the full control effect; nearly all actives have a fitted effect of over 65% in size
HP1b binding inh – inhibitors of HP1-beta chromodomain binding to methylated histone tails; Potency, µM (doses to about 114 µM), for inactives: at the top dose activity change, negative = inhibition, actives largely listed as inhibitors; AlphaScreen HP1-beta / biotin-H3K9me3 peptide binding; AID 540317; P83916; 390,000 compounds, 0.56% hits; further: nearly all actives have a fitted effect of over 70% in size
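HP1-beta protein (50 nM final) preincubated 30 min at room temperature with biotinylated H3(1-18)K9me3 peptide (50 nM) in PBS pH 7.4, 0.01% Tween-20, then compound added for 30 min. AlphaScreen streptavidin donor/nickel chelate acceptor beads (10 ug/mL final), 30 min dark, luminescence read.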
L3MBTL1 block – blocks human L3MBTL1 | Q9Y468 | AlphaScreen L3MBTL1–H3K9me1 peptide binding | Potency, µM (top dose mostly 57.1 µM), for inactives: at the highest dose activity, negative = inhibition, most hits filed as inhibitors | 230,000 compounds, 0.66% hits | AID 485360; further: on the % scale 0 is the no-effect control and ±100 the full control effect; nearly all actives have a fitted effect of over 60% in size
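L3MBTL1 50 nM + b-AHA-H3(1-15)K9me1 75 nM, 30 min RT; compound added, 30 min RT; streptavidin donor/Ni-chelate acceptor beads 10 ug/mL each final, 30 min RT dark; AlphaScreen read.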
JMJD2A Tudor inh – blocks the human JMJD2A Tudor domain; Potency, µM (highest dose often 114 µM), without a hit: top-dose activity change, negative = inhibition, hits mostly inhibitors; AlphaScreen JMJD2A-Tudor / H3K4me3 peptide binding; O75164; AID 504339; 390,000 compounds, 4.4% hits; further: on the % scale 0 is the no-effect control and ±100 the full control effect; nearly all actives have a fitted effect of over 50% in size
Target sequence (O75164 whole entry, looked up, the tested form may be a part): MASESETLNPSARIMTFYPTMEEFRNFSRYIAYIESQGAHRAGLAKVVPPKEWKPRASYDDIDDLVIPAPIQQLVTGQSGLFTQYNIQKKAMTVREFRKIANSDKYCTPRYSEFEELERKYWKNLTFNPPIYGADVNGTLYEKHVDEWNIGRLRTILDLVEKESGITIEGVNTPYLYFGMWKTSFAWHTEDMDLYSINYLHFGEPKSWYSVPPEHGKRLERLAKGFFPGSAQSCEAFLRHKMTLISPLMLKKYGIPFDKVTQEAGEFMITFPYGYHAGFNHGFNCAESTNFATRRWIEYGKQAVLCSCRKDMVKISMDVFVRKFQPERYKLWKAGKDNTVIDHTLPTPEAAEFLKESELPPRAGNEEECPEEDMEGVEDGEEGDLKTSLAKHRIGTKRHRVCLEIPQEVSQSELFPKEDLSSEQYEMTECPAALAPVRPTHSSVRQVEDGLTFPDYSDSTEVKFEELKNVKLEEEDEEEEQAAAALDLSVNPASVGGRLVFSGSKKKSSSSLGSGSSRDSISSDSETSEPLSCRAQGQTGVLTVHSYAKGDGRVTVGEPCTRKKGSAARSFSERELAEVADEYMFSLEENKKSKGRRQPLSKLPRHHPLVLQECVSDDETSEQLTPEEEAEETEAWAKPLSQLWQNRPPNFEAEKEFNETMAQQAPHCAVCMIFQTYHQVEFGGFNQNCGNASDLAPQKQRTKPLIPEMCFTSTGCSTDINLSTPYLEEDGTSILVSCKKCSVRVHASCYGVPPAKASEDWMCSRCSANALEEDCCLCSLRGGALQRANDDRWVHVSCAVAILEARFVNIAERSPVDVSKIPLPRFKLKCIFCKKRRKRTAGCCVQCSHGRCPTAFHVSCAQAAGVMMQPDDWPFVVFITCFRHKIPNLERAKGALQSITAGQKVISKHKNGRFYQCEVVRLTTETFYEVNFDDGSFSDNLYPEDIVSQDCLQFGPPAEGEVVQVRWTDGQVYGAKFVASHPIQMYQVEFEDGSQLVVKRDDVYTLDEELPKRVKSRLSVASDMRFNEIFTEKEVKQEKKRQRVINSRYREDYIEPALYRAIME
BAZ2B inh – inhibitors of human BAZ2B bromodomain. Potency, µM (top dose mostly 114 µM), for inactives: top-dose activity change, negative = inhibition, most hits filed as inhibitors. Q9UIF8. AlphaScreen BAZ2B-H3K14Ac peptide displacement. 360,000 compounds, 4.4% hits; further: on the % scale 0 is the no-effect control and ±100 the full control effect; nearly all actives have a fitted effect of over 60% in size
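Multi-concentration screen (max 110 uM) measuring displacement of acetylated histone H3 peptide from BAZ2B by AlphaScreen, using 50 nM protein, 50 nM peptide and 10 ug/mL streptavidin donor plus Ni-chelate acceptor beads.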
VDR inhibitor – inhibitors of human vitamin D receptor; P11473; VDR-SRC2-3 peptide fluorescence polarization, 2 h; 400,000 compounds, 0.93% hits; Potency, µM, for the others: max response, negative = inhibition, actives largely listed as inhibitors; further: on the % scale 0 is the no-effect control and ±100 the full control effect
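Compounds are added to VDR with labelled SRC2-3 coactivator peptide and held 2 h at room temperature. Inhibition of the VDR–peptide interaction is then read as a change in fluorescence polarization.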
Starred values were filed as active, the others as inactive; ? = inconclusive; · = not tested or not shown; [ ] = dose if it differs, or a comment. The call rests on the fitted dose curve; in most records, active means well fitted curve in the direction sought with a large enough effect; inconclusive means small, poorly fitted or top-dose-only effect, or another doubt; inactive means no such curve, though single readings can be large; an effect the other way counts as inactive or inconclusive. Potency means the concentration at half of the fitted maximal effect.

SMILES	PLK1 PBD block	HP1b binding inh	L3MBTL1 block	JMJD2A Tudor inh	BAZ2B inh	VDR inhibitor
CCCCCCN1C=CC=C/C1=C\C=C(C#N)C#N	?	-31.4%	?	?	35.5µM*	-3.1%
CN(C(=S)NC(=O)C1CC1)c1ccc(O)cc1	-12.4%	-38.6%	8.5%	89.1µM*	-2.2%	-21.1%
O=c1[nH]c2ccccc2cc1CN(Cc1ccco1)S(=O)(=O)c1ccccc1	-16.8%	6.3%	·	?	-33.3%	-16.8%
COc1cc(/C=C(\C#N)C(=O)Nc2ccc(C(=O)O)cc2)ccc1OC(=O)c1cccc(F)c1	23.8µM*	?	1.7%	?	?	?
O=C(C1CCCN(C2CC(=O)N(c3ccc(Cl)cc3)C2=O)C1)N1CCCC1 (stereo unspecified)	-7.1%	40.1%	·	-5.6%	-2.0%	-17.7%
COc1ccccc1C(=O)Oc1c(Sc2ccccc2)c(C)nn1-c1ccccc1	·	91.0%	·	28.3%	26.2%	-29.9%
C/C(=N/NC(=O)c1ccncc1)c1cc2ccc(O)cc2oc1=O	11.9µM*	23.6%	-4.4%	-32.4%	79.4µM*	3.0%
CCc1ccc(O)c(N=Cc2ccccc2O)c1	0.1%	18.1%	·	?	?	4.5%
CC12CCCCC1N(O)C(=O)C(=O)N2O (stereo unspecified)	2.5%	4.5%	9.5%	79.4µM*	?	-10.6%
Cc1nn(Cc2c(F)c(F)c(F)c(F)c2F)c(C)c1NC(=O)c1nn(C)c(C)c1Br	-0.8%	8.3%	·	-22.1%	-1.3%	-18.7%
CCOc1ccccc1C1C(C#N)=C(N)SC(N)=C1C#N	-11.6%	1.5%	-3.2%	79.4µM*	1.8%	?
CN(C)C(=O)CCN1CCOCC1	23.8µM*	-10.0%	0.8%	?	8.2%	6.2%
CCN(CC)CCCNC(=O)c1ccc(CS(=O)(=O)c2ccccc2OC)o1	3.0%	42.1%	·	-15.4%	-3.9%	-8.3%
CN(CC(=O)Nc1ccccc1C(F)(F)F)Cc1c(O)ccc2ccccc12	11.9µM*	-29.7%	·	79.4µM*	?	?
COc1ccc(Nc2nc(S(=O)(=O)c3ccc(C)cc3)c(Cl)s2)cc1	-6.8%	-3.6%	-0.4%	?	-31.7%	5.5%
C=C1c2cccc(O)c2C(=O)C2C(=O)[C@]3(O)C(=O)C(C(N)=O)C(=O)[C@@H](N(C)C)[C@@H]3[C@@H](O)[C@H]12 (stereo partly specified)	?	?	0.891µM*	3.16µM*	·	-23.7%
CCOC(=O)C1(Cc2ccccc2C(F)(F)F)CCN(C(C)CSC)CC1 (stereo unspecified)	-8.7%	31.1%	-20.3%	-23.6%	-30.3%	-1.6%
Cc1cc(Cl)ccc1NS(=O)(=O)c1ccc2c(c1)CC(C)N2C(=O)C1CCC1 (stereo unspecified)	·	28.4%	·	-25.1%	-3.3%	9.7%
Nc1ccc(Br)c2c1C(=O)c1ccccc1C2=O	-26.8%	?	?	?	10µM*	-8.0%
CS(=O)(=O)c1ccccc1-c1nnc(NC(=O)Cc2ccccc2)o1	-8.1%	7.8%	·	79.4µM*	25.1µM*	11.5%
COc1ccccc1NC(=O)c1oc2ccccc2c1NC(=O)c1c(F)cccc1F	·	24.7%	·	-9.6%	-5.5%	-14.0%
CCOC(C)=O	·	·	·	·	·	2.1%
O=c1[nH]c(/C=C\c2cccnc2)c([N+](=O)[O-])c(=O)[nH]1	26.7µM*	-21.9%	·	-72.2%	-0.9%	-11.0%
CCCC(=O)Nc1nc(-c2ccc(Cl)s2)cs1	-6.5%	43.7%	-13.7%	-9.0%	1.7%	-20.3%
COc1ccc(/C=C/C(=O)Nc2ccc(NC(C)=O)cc2)cc1S(=O)(=O)N1CCOCC1	29.9µM*	1.0%	·	-11.0%[11.4 µM]	0.0%	-15.1%
SMILES	PLK1 PBD block	HP1b binding inh	L3MBTL1 block	JMJD2A Tudor inh	BAZ2B inh	VDR inhibitor
O=C1/C(=C/c2cccnc2)SC(=S)N1NS(=O)(=O)c1ccccc1	-10.4%	15.0%	·	-11.9%	-6.3%	-20.4%
CC(C)(C)c1ccc(OCC(=O)Nc2ccc(C(=O)OC3CCCCC3)cc2)cc1	·	61.2%	·	-0.7%	6.4%	-26.7%
Cc1cccc2nc(=S)n(C(=O)c3ccco3)n12	-18.9%	0.4%	·	-12.7%	-30.0%	-15.2%
CCn1cc(C(=O)NCCCN(CC(C)C)CC(C)C)c(=O)c2cc(S(=O)(=O)N3CCOCC3)ccc21	-5.3%	27.3%	·	1.5%	-1.3%	17.5%
Cc1cc(C)c2c(c1)C1C=CCC1C(c1ccc(S(=O)(=O)N3CCOCC3)cc1)N2 (stereo unspecified)	2.6%	15.1%	-3.5%	-16.2%	-12.2%	11.3%
Cn1c(=O)c2c(ncn2CC(=O)N2CCN(c3ccc(F)cc3)CC2)n(C)c1=O	26.7µM*	-16.6%	1.4%	-2.3%[11.4 µM]	-0.4%	-14.7%
Cc1cc(C)n(-c2nc3ccccc3nc2Nc2ccc3c(c2)OCO3)n1	1.6%	105.6%	57.3%	19.9%	32.3%	3.8%
C(=N\Nc1nc(Nc2ccccc2)nc(N2CCOCC2)n1)/c1c[nH]c2ccccc12	3.0%	-12.4%	-13.7%	50.1µM*	31.6µM*	-4.2%
O=C(Nc1cccc(C(F)(F)F)c1)c1csc([C@H]2C[C@H](O)[C@@H](CO)O2)n1	-13.1%	·	·	·	·	·
O=C1CCC[C@@H]2CC(NCc3ccc(Cl)c(Cl)c3)C[C@@H]3CCN1[C@H]23 (stereo partly specified)	·	·	·	·	·	-9.0%
CCc1nc2ccc(C(=O)N3CCN(c4cccc(C)c4C)CC3)cc2nc1CC	26.7µM*	7.7%	·	-15.0%	-23.8%[57.1 µM]	?
C#CCOCCOCCOCCNc1nc(N2CCN(C(=O)CCCCCCCCCCNC(=O)[C@H](CCCCN)n3cc(CCO)nn3)CC2)nc(N2CCN(C(=O)CCCCCCCCCCNC(=O)[C@H](CCCN=C(N)N)n3cc(C[C@@H](C)CC)nn3)CC2)n1	4.6%	?	-4.5%	44.7µM*	50.1µM*	33.1%
O=C(NCC1CCCO1)C(=O)N/N=C/c1cc(Cl)ccc1O (stereo unspecified)	-15.1%	31.0%	?	39.8µM*	?	-6.8%
Cc1ccc(N2CC(C)Cn3c2nc2c3c(=O)n(CC(=O)O)c(=O)n2C)cc1 (stereo unspecified)	·	19.9%	·	-11.6%	-35.5%	-3.2%
CCN1CCN(c2ccc(S(=O)(=O)N3CCCCC3)cc2NC(=O)/C=C/c2ccc([N+](=O)[O-])cc2)CC1	-11.6%	?	-2.9%	?	?	-8.4%
CCNC(=O)C1CCCc2c1[nH]c1ccc(Cl)cc21 (stereo unspecified)	-18.3%	0.5%	·	-15.0%[57.1 µM]	79.4µM*	-10.0%
CC(=O)Nc1ccc(NC(=O)C2(c3cccs3)CCOCC2)cc1	·	51.1%	·	44.7µM*	-1.1%	3.1%
COc1cccc(CNCC(=O)NC(=O)NC2CCCC2)c1	-14.7%	?	2.5%	22.4µM*	·	4.8%
O=C(NC(Cc1ccc(O)cc1)C(=O)N=Nc1c(O)[nH]c2ccccc12)c1ccccc1 (stereo unspecified)	-10.8%	14.6%	·	-27.8%	·	-4.9%
Cc1ccc2c(c1)CCCN2S(=O)(=O)c1cccc(C(=O)Nc2ccccc2C(=O)O)c1	18.9µM*	·	·	·	·	·
CCOC(=O)COc1ccc2ccccc2c1/C=C/[N+](=O)[O-]	5.97µM*	6.6%	2.0%	-14.0%	-31.0%	25.1µM*
O=C(CCSc1nnc2ccc3ccccc3n12)Nc1ccc(F)cc1	29.9µM*	-11.7%	·	-9.9%[11.4 µM]	?	0.1%
COCCN1C(=O)C(O)=C(C(C)=O)C1c1ccc(F)cc1 (stereo unspecified)	1.0%	0.6%	-5.1%	39.8µM*	79.4µM*	1.4%
C/C(=N/OC(=O)c1ccc(C)cc1)c1ccc(N2C(=O)C3CCCCC3C2=O)cc1 (stereo unspecified)	29.9µM*	-10.7%	12.9%	39.8µM*	9.6%	?

Source: PubChem
